HIF-2a block = HIF-2a inhibition | inhibition, % at 18.8 µM | 786-0 RCC cells HIF-2a reporter, luciferase luminescence, overnight | hit rate 0.72% among 360,000;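 active = inhibition of the luminescence signal of 40% or more relative to plate controls, in a single-dose primary screen at 18.75 µM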
Mdm2 MdmX PPI = human Mdm2/MdmX binding inhibition | inhibition, % at 8 µM | hit rate 3% among 330,000 | O15151+Q00987 | SaOS-2 split-luciferase Mdm2/MdmX complementation, luminescence | AID 485346;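 active = inhibition of at least 50% at 8 µM in the primary screen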
Peg3 prom inh = Peg3 promoter activity inhibition | AID 588405 | HeLa PEG-Prom luciferase reporter, luminescence, overnight | hit rate 1.7% among 360,000 | inhibition, % at 20 µM;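 active = inhibition of at least 50% at 20 µM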
ABHD5 PLIN5 PPI = ABHD5-PLIN5 protein interaction inhibition; Q00G26+Q8WTS1; Split G. princeps luciferase complementation, luminescence, 4 h; inhibition, % at 4 µM; hit rate 0.78% among 360,000; AID 602281;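 active = inhibition above the mean inhibition across every tested compound plus 3 SD, cut at about 22% in these data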;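 also: 0% = DMSO only wells and the 100% control is not disclosed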
Target sequence (Q00G26 whole entry, looked up): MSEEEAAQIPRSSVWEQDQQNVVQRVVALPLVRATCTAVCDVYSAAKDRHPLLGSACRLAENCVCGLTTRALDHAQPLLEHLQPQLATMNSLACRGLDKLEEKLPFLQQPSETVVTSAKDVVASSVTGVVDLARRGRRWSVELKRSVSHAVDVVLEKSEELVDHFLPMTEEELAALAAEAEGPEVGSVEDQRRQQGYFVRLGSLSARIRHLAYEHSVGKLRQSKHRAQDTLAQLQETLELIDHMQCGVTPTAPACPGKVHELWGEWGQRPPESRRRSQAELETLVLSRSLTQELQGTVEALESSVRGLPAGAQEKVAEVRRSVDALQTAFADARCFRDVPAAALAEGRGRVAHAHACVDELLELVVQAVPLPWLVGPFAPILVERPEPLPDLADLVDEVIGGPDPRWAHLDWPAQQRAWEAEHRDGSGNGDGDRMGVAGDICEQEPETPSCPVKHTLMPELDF
Target sequence (Q8WTS1 whole entry, looked up): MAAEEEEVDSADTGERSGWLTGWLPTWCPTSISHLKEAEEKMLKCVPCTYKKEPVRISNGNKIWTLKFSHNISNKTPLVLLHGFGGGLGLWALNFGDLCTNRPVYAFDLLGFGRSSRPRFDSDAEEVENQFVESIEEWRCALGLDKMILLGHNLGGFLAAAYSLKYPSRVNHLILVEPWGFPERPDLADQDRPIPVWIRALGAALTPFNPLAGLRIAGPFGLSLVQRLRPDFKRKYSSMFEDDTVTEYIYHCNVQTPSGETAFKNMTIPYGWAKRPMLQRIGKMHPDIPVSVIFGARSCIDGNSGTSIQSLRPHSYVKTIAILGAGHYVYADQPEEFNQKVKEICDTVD
KKLEB cytotox = CF airway cell cytotoxicity counter-screen | hit rate 0.36% among 360,000 | AID 602141 | KKLEB CF airway cells viability, ATPlite luminescence, overnight; stronger effect = lower value; cells stimulated with P. aeruginosa culture filtrate | activity change (cytotoxicity), % at 5 µM;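 active = corrected activity change at or below -50% at 5 µM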
CF NFkB inh = inhibitors of cystic fibrosis induced NF-kB; KKLEB NF-kB-GFP reporter, PAF-induced, GFP fluorescence overnight; inhibition, % at 5 µM; hit rate 0.86% among 360,000; AID 588850;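 active = at least 50% inhibition at 5 µM, scaled per plate between neutral and stimulator controls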;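 also: PAF is a Pseudomonas aeruginosa culture filtrate used as stimulus; plate controls were PAF-stimulated DMSO wells for no effect and unstimulated DMSO wells for full effect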
Mdm2-MdmX conf = confirmation of human Mdm2/MdmX interaction inhibitors; shares compounds with Mdm2 MdmX PPI; Mdm2-MdmX binding, luminescent assay; inhibition, % at 8 µM; hit rate 55% among 10,000; AID 489028; in the data active = inhibition above about 40%
Full FLuc ctr = inhibits full-length luciferase, flagging false Mdm2/MdmX hits. SaOS-2 full-length luciferase counterscreen, luminescence. inhibition, % at 8 µM. hit rate 77% among 6,200. AID 504607. shares compounds with Mdm2 MdmX PPI;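 active = mean inhibition at 8 µM reaching about 37%, which flags the compound as non-specific, limit read from the data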;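 also: p53-null SaOS-2 cells with luciferase driven by a doxycycline-inducible promoter; compound on cells about two nights before reading with doxycycline added after day one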
An asterisk follows results filed as active; · = not tested or not shown. Shown are actives, neighbours in structure and some others; about 4.6% of the full set was active somewhere.

SMILES	HIF-2a block	Mdm2 MdmX PPI	Peg3 prom inh	ABHD5 PLIN5 PPI	KKLEB cytotox	CF NFkB inh	Mdm2-MdmX conf	Full FLuc ctr
COC(=O)c1ccc2c(=O)n(Cc3ccco3)c(SCC(=O)Nc3ccc(C)c(Cl)c3)nc2c1	17.4	67.8*	-54.2	0.9	0.7	3.4	16.2	·
C/C(=N\NC(=O)c1c(Cl)c(C)nn1C)c1ccc(NC(=O)C2CCC2)cc1	-5.1	56.0*	1.9	-3.0	0.7	-3.9	75.1*	66.9*
C[C@]12CCC(=O)C=C1CCC1C2CC[C@@]2(C)C1CCC21OCCO1 (some centres not stated)	7.8	12.6	22.9	10.1	-3.3	6.1	·	·
COCCN(C(=O)COC(=O)CCC1CCCCC1)c1c(N)n(Cc2ccccc2)c(=O)[nH]c1=O	12.1	·	12.8	0.6	-12.0	3.8	·	·
O=C(O)Cc1cc(I)c(Oc2ccc(O)c(I)c2)c(I)c1	·	52.9*	·	·	·	·	6.9	·
O=C(Nc1ccc(O)c2c(=O)cc(-c3ccccc3Cl)oc12)c1ccc(Cl)c(Cl)c1	6.7	65.8*	11.1	0.1	-11.6	25.8	25.9	·
COc1ccc(/C=C2\SC(=S)N(CCC(=O)NCCc3ccc(O)cc3)C2=O)cc1	58.4*	78.6*	102.2*	-1.8	2.7	6.9	71.1*	27.4
CC1(C)C(=O)Nc2ccccc2N1C(=O)COc1cc(Cl)ccc1Cl	2.2	28.1	4.7	-4.7	4.1	8.1	·	·
CCOC(=O)Cn1c(S(=O)(=O)Cc2ccc(F)cc2)nc(-c2ccccc2)c1-c1ccccc1	5.7	79.5*	23.4	-10.1	0.1	14.4	56.1*	62.6*
COc1cc(-c2noc(C)c2-c2ccc(N(C)C)nc2)cc(OC)c1OC	28.6	86.3*	22.7	-2.0	-23.2	36.8	79.3*	88.0*
COc1ccc(C(O)c2ncc(-c3ccccc3)[nH]2)cc1F (configuration not stated)	-11.7	·	-6.1	1.5	12.5	-9.4	·	·
COc1ccc(Cl)cc1NC(=S)NCCC(c1ccccc1)c1ccccc1	17.6	43.4	32.4	-9.0	7.7	-7.4	·	·
Cc1cc(C(=O)CSc2nnnn2C)c(C)n1CCc1ccc(Cl)cc1	4.0	55.4*	8.2	2.6	4.1	-26.2	29.4	·
COc1ccc(C(=O)NN(C)c2nc(-c3ccccc3)nnc2C(F)(F)F)cc1	15.5	10.3	17.9	1.1	-3.5	1.1	·	·
FC(F)(F)c1nnc(Nc2ccc(Cl)cc2)s1	-22.2	27.2	2.2	2.2	-2.1	9.9	·	·
COc1cccc(-c2cnc(C(O)c3ccc(Cl)c(Cl)c3)[nH]2)c1 (configuration not stated)	-14.7	·	8.4	-2.0	11.9	-9.8	·	·
Cn1nc(C(F)(F)F)c2cc(C(=O)Nc3ccc(C(F)(F)F)cc3)sc21	-20.0	60.9*	18.7	1.4	-6.9	27.7	12.2	·
COc1ccc(C(=O)NC2CCCc3c2cnn3-c2cc(F)cc(F)c2)c(OC)c1OC (configuration not stated)	-14.0	52.6*	13.2	0.3	-7.7	2.3	47.1*	57.1*
CC(=O)c1c(C)[nH]c(C(=O)OCC(=O)NCCC2=CCCCC2)c1C	2.0	21.9	-7.6	12.9	-3.5	-7.6	·	·
CC(C)(C)c1ccc(S(=O)(=O)N2CCN(CC(=O)NC(=O)NC3CCCCC3)CC2)cc1	8.6	27.1	7.4	0.5	1.0	-10.7	·	·
Cc1cc(Nc2ccccc2)n(-c2nc3ccccc3[nH]2)n1	-8.1	52.8*	4.8	-5.0	-30.0	5.5	18.1	·
Cc1ccc(C2N(C)C(=O)c3ccccc3N2C)cc1 (configuration not stated)	9.4	6.1	30.0	2.4	-3.9	-0.6	·	·
CCOC(=O)c1sc(N)c(C(=O)Nc2ccccc2OC)c1C	-6.0	56.2*	10.4	-10.7	-8.3	8.8	64.6*	57.4*
CCOC(=O)c1c(N/C=C(\C#N)c2nc(-c3ccc(OC(C)=O)cc3)cs2)sc2c1CCC2	20.4	·	-11.6	10.5	-9.8	-14.1	·	·
COC(=O)c1c(-c2ccc(OC)c(OC)c2)csc1N	20.5	6.0	-9.4	-14.8	5.2	-11.7	·	·
SMILES	HIF-2a block	Mdm2 MdmX PPI	Peg3 prom inh	ABHD5 PLIN5 PPI	KKLEB cytotox	CF NFkB inh	Mdm2-MdmX conf	Full FLuc ctr
c1ccc2oc(-c3ccc(Nc4nc(N5CCOCC5)nc(N5CCOCC5)n4)cc3)nc2c1	-3.5	·	32.2	2.7	16.1	2.5	·	·
Cc1ccc(OCCNC(=O)c2cncc(Br)c2)cc1C	9.8	60.3*	8.2	5.5	-19.1	13.8	48.3*	59.6*
CC(C)CCNc1nnnc2c1sc1nc(N3CCOCC3)c3c(c12)CC(C)(C)SC3	6.6	50.9*	32.1	-5.1	-22.0	43.6	6.2	·
Cc1nnc(NC(=O)CCC(=O)NC2CCCCCCC2)s1	4.9	5.0	-15.5	-0.5	9.6	-14.9	·	·
CC(C)N(C(=O)CSc1ccc(S(=O)(=O)N2CCCCC2)cn1)C(C)C	9.4	9.8	13.4	-5.1	6.3	-2.2	·	·
CCCCCCCCNS(=O)(=O)CCNCc1ccccc1	14.1	·	7.2	-7.2	-19.0	23.3	·	·
CC/C(=N/NC(=O)c1ccc(Br)cc1)c1ccc(OCCN2CCOCC2)cc1	-30.6	6.5	-5.3	-0.6	3.6	1.5	·	·
Cc1ccc(S(=O)(=O)CCC(=O)N(CCCN2CCOCC2)c2nc3ccccc3s2)cc1	-138.0	63.8*	44.9	3.0	-9.9	49.1	33.5	·
Cc1ccc(N2C(=O)c3cccc4c(N)ccc(c34)C2=O)c2cccnc12	7.9	62.3*	1.0	-2.1	-9.7	-113.9	60.6*	79.9*
COc1ccc(S(=O)(=O)N2CCCCCC2)cc1C(=O)N(C)Cc1ccc(C(C)(C)C)cc1	21.8	53.3*	22.1	1.9	-2.6	7.1	11.5	·
Cc1cc(O)c(C(C)C)cc1N=Nc1ccccc1C(=O)O	8.4	2.9	16.0	11.5	15.6	-4.2	·	·
CCCCCc1cc(=O)oc2c(C(CCN3CCCC(C)C3)c3ccc4c(c3)OCO4)c(OC)cc(OC)c12 (configuration not stated)	15.2	78.6*	98.1*	10.4	-1.0	20.7	37.6	65.7*
CCCCC(=O)N(C)c1c(CC)nc2c(OCC(=O)N3CCOCC3)cccn12	2.4	·	-3.1	2.0	-8.6	20.9	·	·
O=C1OC(Nc2ccc3c(c2)OCO3)c2ccccc21 (configuration not stated)	1.9	70.1*	33.7	-0.6	-6.7	30.5	41.1*	54.8*
Cn1c(=O)c2c(nc(NCc3ccco3)n2C)n(C)c1=O	-3.6	20.1	2.4	-5.7	0.9	-5.3	·	·
CCOC1=NN(c2ncc(C(F)(F)F)cc2Cl)C(=O)/C1=C/N(C)C	21.4	69.7*	-2.5	-2.8	-4.1	3.6	-7.0	·
COc1ccc(OC)c(C(C)NC(=O)C(C)n2cc([N+](=O)[O-])cn2)c1 (configuration not stated)	9.1	10.0	8.8	-2.9	0.7	-11.2	·	·

High-throughput results deposited in PubChem by several laboratories.
